Only some compounds are listed: those with a hit (about 3.9% of all), similar ones and a draw of the others.
GALC G270D up – enhancers of human galactocerebrosidase G270D mutant activity in cells; P54803; 145M-Twi-hGALC-G270D cells (Twitcher mouse brain line with human GALC G270D), HMU-beta-Gal fluorescence, 48 h; Potency, µM (doses to about 57.5 µM), actives largely listed as activators; 0.1% of 45,000 active; AID 1159614; also: potency is read from the fitted curve at half-maximal effect; 0% is about no effect; nearly all actives have a fitted effect of over 65% in size
Target sequence (P54803 whole entry G286D): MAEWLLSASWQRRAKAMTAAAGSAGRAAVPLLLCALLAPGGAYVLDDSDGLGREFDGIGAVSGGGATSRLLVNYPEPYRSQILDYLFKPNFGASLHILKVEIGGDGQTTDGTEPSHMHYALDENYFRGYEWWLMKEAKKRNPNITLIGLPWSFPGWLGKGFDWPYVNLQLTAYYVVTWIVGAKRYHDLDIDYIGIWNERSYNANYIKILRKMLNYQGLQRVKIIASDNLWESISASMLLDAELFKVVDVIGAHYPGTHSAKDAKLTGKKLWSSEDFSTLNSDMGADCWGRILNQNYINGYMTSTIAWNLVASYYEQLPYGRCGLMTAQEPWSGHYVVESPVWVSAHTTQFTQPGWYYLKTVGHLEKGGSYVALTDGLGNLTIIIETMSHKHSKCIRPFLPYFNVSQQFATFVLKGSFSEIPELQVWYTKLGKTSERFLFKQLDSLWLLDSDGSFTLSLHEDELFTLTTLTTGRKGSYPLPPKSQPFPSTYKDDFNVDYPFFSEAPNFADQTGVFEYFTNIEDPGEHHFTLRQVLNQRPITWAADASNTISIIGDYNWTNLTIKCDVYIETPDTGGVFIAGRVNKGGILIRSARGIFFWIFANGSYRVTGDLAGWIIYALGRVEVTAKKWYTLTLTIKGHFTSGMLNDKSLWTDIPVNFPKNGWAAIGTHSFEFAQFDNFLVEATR
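Mutant human GALC (G270D), stably expressed in a Twitcher mouse brain cell line lacking endogenous GALC, is measured in live-treated cells via 6-hexadecanoylamino-4-methylumbelliferyl-β-galactoside hydrolysis (0.1 mM final, pH 5.2) with fluorescent detection.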
FH mod – Identification of activators of human fumarate hydratase by quantitative high-throughput screening. Fumarate hydratase, mitochondrial (Homo sapiens), P07954. FH coupled MDH/diaphorase resazurin fluorescence, 15 min. Potency, µM (top dose mostly 79.9 µM), for inactives: at the highest dose activity change, negative = inhibition, hits mostly inhibitors. 0.22% of 54,000 active. AID 1347055, 2019; also: potency is read from the fitted curve at half-maximal effect; % is scaled to controls: 0 for no effect and ±100 for the full control effect; the screen sought activators but most active calls are inhibition curves; nearly all actives have a fitted effect of over 45% in size
p53null 39C tox – selectivity test: cytotoxicity in p53 null cells, nonpermissive temperature. H1299 p53-null (neo) cells, 39C, ATPlite viability, 24 h. Potency, µM (doses to about 46.1 µM), for inactives: top-dose activity, negative = cell killing, usual class: cytotoxic. 0.97% of 55,000 active. AID 904;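 also: potency is read from the fitted curve at half-maximal effect; 0% = DMSO only and -100% = full killing by 100 µM tamoxifen; nearly all actives have a fitted effect of over 50% in size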
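Following overnight plating at 37C (600 cells/well), H1299-neo or H1299-p53A138V cells are dosed up to 46 uM. Incubation lasts 24 hr at 39C before ATP detection.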
p53null 32C tox – selectivity test: cytotoxicity in p53 null cells, permissive temperature. 0.62% of 55,000 active. Potency, µM (top dose mostly 46.1 µM), for inactives: at the top dose activity change, negative = cytotoxicity, hits mostly cytotoxic. H1299-neo p53 null cells, ATP luminescence, 24 h, 32C;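 also: potency is read from the fitted curve at half-maximal effect; 0% = DMSO only and -100% = full killing by 100 µM tamoxifen; nearly all actives have a fitted effect of over 55% in size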
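Cells lacking p53 (H1299-neo) are plated at 600 per well and allowed to settle overnight at 37C. Test compounds (up to 46 uM) are added and held 24 hours at 32C, then ATP is quantified by luminescence.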
DRV1 agonist – GPR32 (DRV1) agonism, beta-arrestin recruitment | 2.5% of 48,000 active | CHO-K1 GPR32 beta-arrestin PathHunter luminescence, 90 min; zero percent set by DMSO-only wells | O75388 | activation, % at 76.9 µM;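 active = activation of at least 60% and not above a set upper limit, about 1 call in 100 departs from these limits; inconclusive = activation of 40% to 60%, or above that upper limit; inactive = activation under 40%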; also: 0% is about no effect
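Using DMSO wells as EC0, agonist-induced signal was taken as chemiluminescence from beta-Gal reconstituted upon beta-arrestin recruitment to GPR32 in CHO-K1 cells after 90 min compound treatment.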
NTMT1 inh – blocks human N-terminal methyltransferase 1 activity | Q9BV86 | NTMT1 MTase-Glo SAH luminescence, purified enzyme | Potency, µM (doses to about 114 µM), for inactives: at the top dose activity change, negative = inhibition, most hits filed as inhibitors | 2.5% of 59,000 active;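 also: potency is read from the fitted curve at half-maximal effect; plate controls were DMSO vehicle for no effect and no enzyme for full effect; nearly all actives have a fitted effect of over 65% in size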
An asterisk follows results filed as active; i = inactive; u = inconclusive; x = not tested or not shown; ! = not active in a repeat; [ ] = dose if it differs, or a comment. Unless noted, calls follow the shape of the dose curve; as a rule, active = well fitted curve in the direction sought with a large enough effect; inconclusive = small, poorly fitted or top-dose-only effect, or another doubt; inactive = no such curve, though single readings can be large; an effect the other way counts as inactive or inconclusive.

SMILES	GALC G270D up	FH mod	p53null 39C tox	p53null 32C tox	DRV1 agonist	NTMT1 inh
CC1=CC23[C@H](C=C(C(=O)O)[C@@H]2COC(=O)[C@]3(O)CO)[C@@H]1C (stereo partly drawn)	x	-9%	x	x	x	5%[57.5 µM]
Cc1ccc(NC2=CC(=O)C(=O)c3ccccc32)cc1	x	x	3.5µM*	4µM*	x	x
Nc1ccc(O)c([N+](=O)[O-])c1	i	u	x	x	-100	35µM*
CCN1CCOC(=O)C1CC(=O)Nc1ccc(Br)cc1 (stereo not drawn)	i	-3%	x	x	74*	-4%
Nc1ccc(F)cc1NC(=O)c1ccc(CNC(=O)/C=C/c2cccnc2)cc1	x	x	x	x	x	24%
Cc1ccc(Cl)cc1NC(=O)COC(=O)CC(C)(C)CC1=NS(=O)(=O)c2ccccc2N1	i	3%	2%	-9%	u	-16%
CCc1ccc(CNC(=O)CN(c2ccc(C)cc2)S(=O)(=O)N(C)C)cc1	i	-2%	-9%	-8%	87*	-12%
CCOC(=O)COc1ccc(/C=C(\C#N)c2nc3ccc(C)cc3[nH]2)cc1OC	i	-1%	u	u	39	-8%
CCOCCCn1c(=N)c(C(=O)NC(C)c2ccccc2)cc2c(=O)n3cccc(C)c3nc21 (stereo not drawn)	20µM*	4%	-3%	11%	-5	2%
O=C(c1cnc(N2CCOCC2)c2ccccc12)N1CCN(c2ccccc2)CC1	i	4%	13µM*	-3%	-10	-4%
O=C(O)c1cc(C(F)(F)F)ccc1N1CC[C@H](OCc2ccccn2)C1	x	1%	x	x	x	u
CNc1oc(-c2ccc3c(c2)OCCO3)nc1C#N	x	x	x	x	x	-10%[57.5 µM]
CCOC(=O)c1ccnc(CNCC(=O)N(CC)CCN(C)C)c1	x	21%	x	x	x	4%
CC[C@]12C=CCN3CC[C@@]4(c5cc([C@@]6(C(=O)OC)CC7C[C@@H](C(C)(F)F)CN(Cc8c6[nH]c6ccccc86)C7)c(OC)cc5N(C)[C@H]4[C@@](O)(C(=O)OC)[C@@H]1OC(C)=O)[C@@H]32 (stereo partly drawn)	x	x	x	x	x	-10%
CCCOC(=O)c1cccc(Nc2nc(C(=O)OCC)nc3ccccc23)c1	i	u	u	0%	93*	-9%
O=C(/C=C/Nc1ccccc1F)c1cccs1	x	x	x	11µM*	x	x
Oc1ccc(NCc2ccccc2OCc2ccccc2Cl)cc1	i	u	-18%	4%	-23	45µM*
COc1ccc(OC)c(CCNC(=O)c2ccc3[nH]c(C)c(C)c3c2)c1	i	-20%	-13%	-12%	-7	-6%
CC(=O)c1ccc(NC(=O)CSc2nnc(NC(=O)NC3CCCCC3)s2)cc1	i	-5%	7.9µM*	6.3µM*	-1	-8%
COc1ccccc1CNC(=O)CSc1ncc2c(n1)-c1ccccc1N(Cc1ccc(C)cc1)S2(=O)=O	i	0%	-10%	3%	-1	79µM*
CC1CCCCN1CCNC(=O)c1ccc(Cn2c(SCc3ccccc3)nc3cccnc32)cc1 (stereo not drawn)	i	-11%	16µM*	13µM*	-14	u
CCc1ccc(CNC(=O)COc2cc(=O)n(CC)c3ccccc23)cc1	i	-15%	-2%	3%	117*	-2%
CCOc1ccc(CNc2ccc(-c3nc4ccccc4[nH]3)cc2)cc1	x	x	x	x	x	-1%[57.5 µM]
CCc1cccc(C)c1NC(=O)CCS(=O)(=O)c1ccc2c(c1)oc(=O)n2C	i	0%	-4%	-4%	3	40µM*
CCc1ccccc1N1CC(c2nc3ccccc3n2CCOc2ccc(Cl)c(C)c2)CC1=O (stereo not drawn)	i	u	18µM*	39%	77*	4%
SMILES	GALC G270D up	FH mod	p53null 39C tox	p53null 32C tox	DRV1 agonist	NTMT1 inh
O=C(CCC#CCSc1nnc(-c2cccc3ccccc23)o1)c1ccccc1	x	x	x	x	x	4%[57.5 µM]
O=c1c(O)c(-c2ccc(O)c(O)c2)oc2cc(O)ccc12	x	27µM*![activator]	x	x	x	50µM*!
Cc1ccc(S(=O)(=O)Nc2ccccc2C(=O)Nc2ccc(-c3ccccc3)nn2)cc1	x	x	x	x	x	15%
O=C1Nc2ccccc2/C1=C/c1cc(O)ccc1O	x	u	x	x	x	40µM*
COc1cc2ncnc(Nc3ccc(NC(=O)c4ccccc4)cc3)c2cc1OC	x	-9%	x	x	x	16%
Cc1cc(O)cc2c1[C@]1(C)CC[C@H]3C(C)(C)CCC[C@]3(C)[C@H]1C2	x	x	x	x	x	-20%[12.6 µM]
Cc1ccc(N)cc1O	i	20µM*	x	x	-20	u
Cc1ccc(-c2nc3nc(C)cc(N4CCN(c5cccc(C)c5)C(C)C4)n3n2)cc1 (stereo not drawn)	i	u	20µM*	2%	-2	-2%
CCc1ccc(S(=O)(=O)Nc2cccc(-c3ccc(N4CCCCC4)nn3)c2)s1	x	x	13µM*	16µM*	-8	x
C=C1/C(=C/C=C2\CCC[C@]3(C)[C@@H]([C@H](C)/C=C/[C@H](O)C4CC4)CC[C@@H]23)C[C@@H](O)C[C@@H]1O	x	-14%	x	x	x	-3%[57.5 µM]
COc1ccc(C(=O)/C=C/c2cn(CC(O)CN3CCc4ccccc43)c3ccccc23)cc1 (stereo not drawn)	i	-4%	-7%	2%	-9	5%
COc1ccc(Nc2oc(-c3ccc(COc4ccccc4)o3)nc2C#N)cc1	i	-19%	u	-7%	u	13%
O=C1NC(=O)C(c2c[nH]c3ccccc23)=C1c1c[nH]c2ccccc12	x	-25%	x	x	x	11µM*
O=C1N(Cc2ccccc2Cl)c2ccccc2C1(O)c1c[nH]c2ccccc12 (stereo not drawn)	i	u	u	10%	84*	0%
Cc1ccc(C)c(CN2C(=O)C(O)(c3c[nH]c4ccccc34)c3ccccc32)c1 (stereo not drawn)	i	u	u	u	84*	17%
CCc1nnc(NC(=O)c2nc(SCc3ccccc3C)ncc2Cl)s1	i	-5%	-1%	-2%	10	11%
CNC(=O)c1ccc2cc([C@@]3(O)CCn4cncc43)ccc2c1	x	4%	x	x	x	5%[57.5 µM]
CCc1cccc(C)c1Nc1c(-c2ccc(N(C)C)cc2)nc2cnccn12	i	u	-4%	8%	93*	u
C#C[C@]1(O)CC[C@H]2[C@H]3CCc4cc(OC)ccc4[C@H]3CC[C@@]21C	x	-1%[53.3 µM]	x	x	x	4%[57.5 µM]
O=C(NCCc1nc2ccccc2n1CCCOc1ccc(Cl)cc1)C1CCCCC1	i	u	u	34%	18	13%

Screening results (PubChem)
